Assay results reported in PubChem BioAssay (Tox21).
Records with an inconclusive call do not appear. Entries that show only a call come without a potency. Values without a mark were called inactive. Calls of active or inactive are those of the source. Calls follow the shape of the dose curve; as a rule, active = well fitted cell-killing curve with a large enough effect in the repeat runs; inconclusive = weak or mixed curves, or effect the other way; inactive = flat fitted curve, though single readings scatter.

Experiment: qHTS RealTime-Glo MT Cell Viability Assay in HEK293 cells - 24 hour (AID 1224886); also: nearly all actives have a fitted effect of over 50% in size; as to activity change, negative = cytotoxicity: top concentration of the series differs between compounds
Conditions: RealTime-Glo luminescence; series mostly up to 76.8 µM
Excerpt: National Center for Advancing Translational Sciences [NCATS]
NIH Chemical Genomics Center [NCGC]
U.S. Environmental Protection Agency [EPA]
National Institutes of Environmental Health Sciences [NIEHS]
National Toxicology Program [NTP]
U.S. Food and Drug Administration [FDA]
Measure of cell viability is critical in the cell-base assay. Analysis of cell viability is necessary for the characterization of cell responses to cytotoxic drugs and environmental stress. A RealTime-Glo MT Cell Viability Assay to monitor cell viability in real time of continues cell culture during 40 hours of compound treatment was used to screen Tox21 10K library compounds in Hek293 cells. The RealTime-Glo MT Cell Viability Assay is a nonlytic, homogeneous, bioluminescent method to measure cell viability in real time using a simple, plate-based method. The assay involves adding NanoLuc luciferase and a cell-permeant prosubstrate to cells in culture. Viable cells reduce the proprietary prosubstrate to generate a substrate for NanoLuc luciferase. This substrate diffuses from cells into the surrounding culture medium, where it is rapidly used by the NanoLuc Enzyme to produce a luminescent signal. The signal correlates with the number of viable cells, making the assay well suited for cytotoxicity studies.
Tox21 Assay Protocol Summary:
The mixture of Hek293 cell suspension and reagents were dispensed at 600cells/6 ul/well in 1536-well tissue culture treated black solid bottom plates using a Multidrop dispenser. After the assay plates were incubated at a 37 C/5% CO2 incubator for 5 hours, 23 nL of compounds dissolved in DMSO, positive and negative controls was transferred to the assay plate by a pintool work station. The plates were incubated at 37 C for 40 hours. The luminescence intensity were measured at 0h, 8h, 16h, 24h, 32h and 40h time points using ViewLux plate reader during compound treatment.
Potency is read from the fitted curve at half-maximal effect.

Compound	Potency	activity change, negative = cytotoxicity
O=C(COCCOCCOCC(=O)Nc1c(I)cc(I)c(C(=O)O)c1I)Nc1c(I)cc(I)c(C(=O)O)c1I	inactive	
CCCCCCCCCCCCC	inactive	
Cc1nc([N+](=O)[O-])cn1-c1ccc([N+](=O)[O-])cc1	inactive	
CNC(=O)C(c1ccccc1)c1ccccc1	inactive	
CCCO	inactive	
CC(=O)OC(C)c1ccccc1 (stereo not given)	inactive	
Cc1ncc([N+](=O)[O-])n1CC(O)CCl (stereo not given)	inactive	
CCCCOC(=O)C(C)OC(=O)CCC (stereo not given)	inactive	
Cc1ccccc1OCC1CO1 (stereo not given)	inactive	
O=C(CN1CCN(Cc2ccc3c(c2)OCO3)CC1)N1c2ccccc2Sc2ccccc21	inactive	
CCOC(=O)CCc1ccccc1	inactive	
O=CO		1.22% [at 6.97 µM]
C[C@H](CCC(=O)NCC(=O)O)[C@H]1CC[C@H]2[C@@H]3[C@H](O)C[C@@H]4C[C@H](O)CC[C@]4(C)[C@H]3C[C@H](O)[C@]12C	13.4 µM (active)	
OC(CCN1CCCCC1)(c1ccccc1)c1ccccc1	inactive	
NCCc1ccn[nH]1	inactive	
CCCOC(=O)CCCCC(=O)OCCC	inactive	
Nc1cc(Cl)cc(S(=O)(=O)O)c1O	inactive	
CC(CC(=O)O)CC(C)(C)C (stereo not given)	inactive	
NS(=O)(=O)c1ccccc1OC(F)(F)F	inactive	
CCCCCCCCCCCCCC(=O)OC	inactive	

Compound	Potency	activity change, negative = cytotoxicity
Cc1ccccc1C(=O)N1CC/C(=N\OS(=O)(=O)O)c2ccc(Cl)cc21	inactive	
O=C(O)Cc1cccc(-c2cc(CCCCCCc3ccc(O[C@H]4O[C@H](CO)[C@@H](O)[C@H](O)[C@@H]4O)c(-c4cccc(CC(=O)O)c4)c3)ccc2O[C@H]2O[C@H](CO)[C@@H](O)[C@H](O)[C@@H]2O)c1		-1.38% [at 0.29 µM]
CC(C)SCc1ccco1	inactive	
O=C(O)c1ccccc1C(=O)OCc1ccccc1	inactive	
CCCCC(CC)C(=O)OC(C)C (stereo not given)	inactive	
Cc1nc(C)nc(N2C[C@@H](C)N(c3ccnc([C@@H](C)O)n3)[C@@H](C)C2)n1	inactive	
CCCCCC1Nc2cc(C(F)(F)F)c(S(N)(=O)=O)cc2S(=O)(=O)N1 (stereo not given)	inactive	
CCCOCCOCCOCCO	inactive	
CCCCC(CC)COC(=O)c1ccccc1 (stereo not given)	inactive	
CC(=O)Nc1ncc([N+](=O)[O-])s1	inactive	
CCOC(=O)CCCCCCCCC(=O)OCC	inactive	
Cn1c(=O)c2c(ncn2CC2OCCO2)n(C)c1=O	inactive	
CCN(CC)C(=O)C1CN2CCc3cc(OC)c(OC)cc3C2CC1OC(C)=O (stereo not given)	inactive	
c1ccccc1	inactive	
Nc1ccc(S(=O)(=O)NC(=O)c2ccccc2)cc1	inactive	
NC(Cc1c[nH]c2ccccc12)C(=O)O (stereo not given)	inactive	
O=C(/C=C/c1ccccc1)NCCO	inactive	
FC(F)(F)/C(=N\OCC1OCCO1)c1ccc(Cl)cc1	inactive	
CCCCC(=O)N(C)C	inactive	
CCCCC(CC)CNC(=O)CC(C)OC(=O)CCC(=O)O (stereo not given)	inactive	
